From PubChem BioAssay (EPA / NIEHS)
Active and inactive are the calls of the source. How the source made its calls: active means hit-call score of the fitted dose curve at least 0.9, where 1 is the maximum; inactive means score below 0.9.

test: APR_HepG2_NuclearSize_24hr: Apredica 24-hour HepG2 Assay for Nuclear Size (AID 2282907); conditions: high-content imaging, actives raise or lower the signal
Method in brief: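 Read-out: nuclear diameter from Hoechst 33342 (2 ug/mL) imaging of fixed HepG2 cells, 20x, six fields/well. Compounds ran at 0.39–200 uM for 24 hr, 0.5% DMSO final. Gain or loss was fitted bidirectionally relative to the DMSO baseline.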

AC50, active:
COc1ccc(OC(F)(F)F)cc1CN[C@H]1CCCN[C@H]1c1ccccc1 33.4 µM
Nc1nc(Cl)nc2c1ncn2[C@H]1C[C@H](O)[C@@H](CO)O1 0.0451 µM
CCCCc1nc2cccnc2n1Cc1ccc(-c2ccccc2-c2nnn[nH]2)cc1 51 µM

outcome, inactive:
Oc1ccc(O)cc1
CN(C)C(=O)NC1(c2ccccc2)CCN(CC[C@@]2(c3ccc(F)c(F)c3)CN(C(=O)c3ccccc3)CCO2)CC1
CN(C)C(=O)NC1(c2ccccc2)CCN(CCC[C@]2(c3ccc(Cl)c(Cl)c3)CCCN(C(=O)c3ccccc3)C2)CC1
NCCOCCOCCN
CCc1nc(N)nc(N)c1-c1ccc(Cl)cc1
CC(C)(O)c1ccc(CNC(=O)c2cccnc2Oc2ccc(F)cc2)cc1
CN(C)CCCN(C)CCCN(C)C
Cc1cc(SC2=C(O)C[C@@](CCc3ccc(N)cc3)(C(C)C)OC2=O)c(C(C)(C)C)cc1CO
OCC(CO)n1cnc(-c2ccc(F)cc2)c1-c1ccnc(Oc2ccccc2)n1
c1ccc2occc2c1
CCCCC(CC)COC(=O)CCCCCCCC(=O)OCC(CC)CCCC (configuration not stated)
CC(C)(C)c1ccccc1
COC(=O)CCC(=O)OC
CCCCC(CC)COP(=O)(OCC(CC)CCCC)OCC(CC)CCCC (configuration not stated)
COC(=O)CCCC(=O)OC
O=C(O)c1[nH]n(-c2ccc(S(=O)(=O)O)cc2)c(=O)c1N=Nc1ccc(S(=O)(=O)O)cc1

test: APR_HepG2_CellLoss_24hr: Apredica 24-hour HepG2 Assay for Cell Loss (AID 2282908); conditions: high-content imaging;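 on AC50: fit in both directions so a hit may be cell loss or gain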
Method in brief: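 Read-out: Hoechst 33342-stained nuclei counted by automated fluorescence imaging after formaldehyde fixation and Triton permeabilization. Ten concentrations, 0.39 to 200 uM, duplicate wells, 0.5% DMSO final. Gain or loss of signal fitted relative to DMSO baseline.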

outcome, inactive:
O=C1c2c(O)cccc2Cc2cccc(O)c21
CCCCCCCC(=O)OC
CCc1cc(C2=C(C(=O)O)N(c3ccccc3C(F)(F)F)S(=O)(=O)c3ccccc32)cc2c1OCO2
OCC(O)CO
S=c1[nH]c2ccccc2s1
CO[C@@H]1COCC[C@@H]1N[C@@H]1CC[C@@](C(=O)N2CCc3ncc(C(F)(F)F)cc3C2)(C(C)C)C1
CS(=O)(=O)c1ccc([C@@H](C[C@H]2CCC(=O)C2)C(=O)Nc2cnccn2)cc1Cl
Oc1ccc(O)cc1
CN(C)C(=O)NC1(c2ccccc2)CCN(CC[C@@]2(c3ccc(F)c(F)c3)CN(C(=O)c3ccccc3)CCO2)CC1
CCc1nc(N)nc(N)c1-c1ccc(Cl)cc1
CC(C)(O)c1ccc(CNC(=O)c2cccnc2Oc2ccc(F)cc2)cc1
CN(C)CCCN(C)CCCN(C)C
Cc1cc(SC2=C(O)C[C@@](CCc3ccc(N)cc3)(C(C)C)OC2=O)c(C(C)(C)C)cc1CO
OCC(CO)n1cnc(-c2ccc(F)cc2)c1-c1ccnc(Oc2ccccc2)n1
c1ccc2occc2c1
CCCCC(CC)COC(=O)CCCCCCCC(=O)OCC(CC)CCCC (configuration not stated)
CC(C)(C)c1ccccc1
COC(=O)CCC(=O)OC
COC(=O)CCCC(=O)OC
O=C(O)c1[nH]n(-c2ccc(S(=O)(=O)O)cc2)c(=O)c1N=Nc1ccc(S(=O)(=O)O)cc1

AC50, active:
CCCCCCCCCC[N+](C)(C)[O-] 109 µM
CN(C)CCCN1c2ccccc2Sc2ccc(Cl)cc21 35 µM
COc1ccc(C(=O)Nc2nc3ccccc3c(NCc3ccccc3)c2C#N)cc1 119 µM
COc1ccc(OC(F)(F)F)cc1CN[C@H]1CCCN[C@H]1c1ccccc1 45.8 µM
CN(C)C(=O)NC1(c2ccccc2)CCN(CCC[C@]2(c3ccc(Cl)c(Cl)c3)CCCN(C(=O)c3ccccc3)C2)CC1 24.9 µM
NCCOCCOCCN 92.3 µM
Nc1nc(Cl)nc2c1ncn2[C@H]1C[C@H](O)[C@@H](CO)O1 0.0403 µM
CCCCc1nc2cccnc2n1Cc1ccc(-c2ccccc2-c2nnn[nH]2)cc1 32.6 µM
CCCCC(CC)COP(=O)(OCC(CC)CCCC)OCC(CC)CCCC (configuration not stated) 37.7 µM

test: APR_HepG2_MicrotubuleCSK_24hr: Apredica 24-hour HepG2 Assay for Microtubule CSK Stabilty (AID 2282909); conditions: HepG2 microtubule cytoskeleton imaging, actives raise or lower the signal
Method in brief: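 Read-out: alpha-tubulin immunofluorescence intensity by automated high-content imaging of fixed HepG2 cells after 24 h compound treatment. Ten concentrations, 0.39 to 200 uM, in duplicate; DMSO 0.5% v/v. Taxol positive control; DMSO-normalized bidirectional curve fitting.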

outcome, inactive:
O=C1c2c(O)cccc2Cc2cccc(O)c21
CCCCCCCC(=O)OC
CCc1cc(C2=C(C(=O)O)N(c3ccccc3C(F)(F)F)S(=O)(=O)c3ccccc32)cc2c1OCO2
OCC(O)CO
S=c1[nH]c2ccccc2s1
CCCCCCCCCC[N+](C)(C)[O-]
CN(C)CCCN1c2ccccc2Sc2ccc(Cl)cc21
COc1ccc(C(=O)Nc2nc3ccccc3c(NCc3ccccc3)c2C#N)cc1
CO[C@@H]1COCC[C@@H]1N[C@@H]1CC[C@@](C(=O)N2CCc3ncc(C(F)(F)F)cc3C2)(C(C)C)C1
CS(=O)(=O)c1ccc([C@@H](C[C@H]2CCC(=O)C2)C(=O)Nc2cnccn2)cc1Cl
COc1ccc(OC(F)(F)F)cc1CN[C@H]1CCCN[C@H]1c1ccccc1
Oc1ccc(O)cc1
CN(C)C(=O)NC1(c2ccccc2)CCN(CC[C@@]2(c3ccc(F)c(F)c3)CN(C(=O)c3ccccc3)CCO2)CC1
CCc1nc(N)nc(N)c1-c1ccc(Cl)cc1
CC(C)(O)c1ccc(CNC(=O)c2cccnc2Oc2ccc(F)cc2)cc1
Nc1nc(Cl)nc2c1ncn2[C@H]1C[C@H](O)[C@@H](CO)O1
CN(C)CCCN(C)CCCN(C)C
Cc1cc(SC2=C(O)C[C@@](CCc3ccc(N)cc3)(C(C)C)OC2=O)c(C(C)(C)C)cc1CO
OCC(CO)n1cnc(-c2ccc(F)cc2)c1-c1ccnc(Oc2ccccc2)n1
c1ccc2occc2c1
CCCCC(CC)COC(=O)CCCCCCCC(=O)OCC(CC)CCCC (configuration not stated)
CC(C)(C)c1ccccc1
COC(=O)CCC(=O)OC
CCCCC(CC)COP(=O)(OCC(CC)CCCC)OCC(CC)CCCC (configuration not stated)
COC(=O)CCCC(=O)OC
O=C(O)c1[nH]n(-c2ccc(S(=O)(=O)O)cc2)c(=O)c1N=Nc1ccc(S(=O)(=O)O)cc1

AC50, active:
CN(C)C(=O)NC1(c2ccccc2)CCN(CCC[C@]2(c3ccc(Cl)c(Cl)c3)CCCN(C(=O)c3ccccc3)C2)CC1 8.32 µM
NCCOCCOCCN 170 µM
CCCCc1nc2cccnc2n1Cc1ccc(-c2ccccc2-c2nnn[nH]2)cc1 35.7 µM
